Our source for the log2 fold change values is the supplement of paper PMC10849652.

About 7,900 targets were measured; listed, in parts, are those with a hit and a random draw of the rest. About 0.6% of all pairs of compound and target were hits. Unmarked numbers belong to inactive results.

Sequence of UniProt Q8NBW4 (Q8NBW4 whole entry, looked up): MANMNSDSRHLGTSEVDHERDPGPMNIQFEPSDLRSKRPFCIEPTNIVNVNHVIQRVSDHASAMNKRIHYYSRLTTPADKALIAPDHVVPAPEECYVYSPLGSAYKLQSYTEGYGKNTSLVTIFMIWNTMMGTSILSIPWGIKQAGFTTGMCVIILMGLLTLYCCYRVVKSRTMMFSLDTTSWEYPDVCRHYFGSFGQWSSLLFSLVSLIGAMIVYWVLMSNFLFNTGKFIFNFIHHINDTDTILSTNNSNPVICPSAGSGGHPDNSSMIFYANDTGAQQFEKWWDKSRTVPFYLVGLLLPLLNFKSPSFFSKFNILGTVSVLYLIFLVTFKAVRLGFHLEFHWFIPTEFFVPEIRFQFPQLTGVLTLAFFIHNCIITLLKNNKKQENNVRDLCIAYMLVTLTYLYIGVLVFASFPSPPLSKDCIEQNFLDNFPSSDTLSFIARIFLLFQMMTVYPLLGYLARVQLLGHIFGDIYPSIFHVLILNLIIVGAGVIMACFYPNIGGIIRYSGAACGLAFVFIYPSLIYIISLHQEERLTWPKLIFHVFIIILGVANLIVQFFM
Sequence of UniProt Q16842 (Q16842 whole entry, looked up): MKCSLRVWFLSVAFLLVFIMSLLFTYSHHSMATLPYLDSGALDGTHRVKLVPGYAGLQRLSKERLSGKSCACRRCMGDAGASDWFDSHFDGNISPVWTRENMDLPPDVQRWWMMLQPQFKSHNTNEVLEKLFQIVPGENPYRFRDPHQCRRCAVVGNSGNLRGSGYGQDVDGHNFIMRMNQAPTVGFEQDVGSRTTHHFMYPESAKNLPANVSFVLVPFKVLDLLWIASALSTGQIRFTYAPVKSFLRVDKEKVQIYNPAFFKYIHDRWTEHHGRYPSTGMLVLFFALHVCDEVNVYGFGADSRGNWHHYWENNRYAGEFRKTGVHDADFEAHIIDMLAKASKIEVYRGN
Sequence of UniProt Q15526 (Q15526 whole entry, looked up): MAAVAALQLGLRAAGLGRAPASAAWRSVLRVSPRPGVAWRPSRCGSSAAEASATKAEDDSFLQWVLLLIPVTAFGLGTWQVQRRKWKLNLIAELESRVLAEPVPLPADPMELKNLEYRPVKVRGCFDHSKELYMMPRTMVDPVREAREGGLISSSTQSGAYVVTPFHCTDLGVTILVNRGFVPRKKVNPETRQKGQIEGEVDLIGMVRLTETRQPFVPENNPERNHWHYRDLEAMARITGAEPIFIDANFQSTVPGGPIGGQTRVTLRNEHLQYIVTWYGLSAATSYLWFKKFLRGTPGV
Sequence of UniProt Q92609 (Q92609 whole entry, looked up): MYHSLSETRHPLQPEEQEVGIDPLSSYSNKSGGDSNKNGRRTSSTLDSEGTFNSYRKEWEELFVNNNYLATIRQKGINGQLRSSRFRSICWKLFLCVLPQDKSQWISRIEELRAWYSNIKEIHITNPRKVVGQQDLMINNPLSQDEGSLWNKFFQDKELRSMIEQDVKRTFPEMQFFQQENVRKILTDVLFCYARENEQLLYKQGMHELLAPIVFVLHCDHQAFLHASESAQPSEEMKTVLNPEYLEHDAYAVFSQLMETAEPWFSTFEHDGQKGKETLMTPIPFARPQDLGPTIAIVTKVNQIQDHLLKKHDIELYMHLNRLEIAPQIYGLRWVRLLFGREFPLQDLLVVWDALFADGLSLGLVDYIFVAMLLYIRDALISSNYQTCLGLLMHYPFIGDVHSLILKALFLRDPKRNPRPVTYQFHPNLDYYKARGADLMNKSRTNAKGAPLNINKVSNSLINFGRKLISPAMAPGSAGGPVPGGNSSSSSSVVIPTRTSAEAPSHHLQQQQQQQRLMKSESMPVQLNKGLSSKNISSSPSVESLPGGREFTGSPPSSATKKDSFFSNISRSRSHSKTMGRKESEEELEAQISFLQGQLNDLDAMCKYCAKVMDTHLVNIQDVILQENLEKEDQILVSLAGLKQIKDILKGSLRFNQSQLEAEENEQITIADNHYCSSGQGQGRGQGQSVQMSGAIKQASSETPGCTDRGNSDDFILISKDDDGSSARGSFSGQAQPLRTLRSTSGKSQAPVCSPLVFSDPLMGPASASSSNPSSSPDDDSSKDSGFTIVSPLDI
Sequence of UniProt Q8IY18 (Q8IY18 whole entry, looked up): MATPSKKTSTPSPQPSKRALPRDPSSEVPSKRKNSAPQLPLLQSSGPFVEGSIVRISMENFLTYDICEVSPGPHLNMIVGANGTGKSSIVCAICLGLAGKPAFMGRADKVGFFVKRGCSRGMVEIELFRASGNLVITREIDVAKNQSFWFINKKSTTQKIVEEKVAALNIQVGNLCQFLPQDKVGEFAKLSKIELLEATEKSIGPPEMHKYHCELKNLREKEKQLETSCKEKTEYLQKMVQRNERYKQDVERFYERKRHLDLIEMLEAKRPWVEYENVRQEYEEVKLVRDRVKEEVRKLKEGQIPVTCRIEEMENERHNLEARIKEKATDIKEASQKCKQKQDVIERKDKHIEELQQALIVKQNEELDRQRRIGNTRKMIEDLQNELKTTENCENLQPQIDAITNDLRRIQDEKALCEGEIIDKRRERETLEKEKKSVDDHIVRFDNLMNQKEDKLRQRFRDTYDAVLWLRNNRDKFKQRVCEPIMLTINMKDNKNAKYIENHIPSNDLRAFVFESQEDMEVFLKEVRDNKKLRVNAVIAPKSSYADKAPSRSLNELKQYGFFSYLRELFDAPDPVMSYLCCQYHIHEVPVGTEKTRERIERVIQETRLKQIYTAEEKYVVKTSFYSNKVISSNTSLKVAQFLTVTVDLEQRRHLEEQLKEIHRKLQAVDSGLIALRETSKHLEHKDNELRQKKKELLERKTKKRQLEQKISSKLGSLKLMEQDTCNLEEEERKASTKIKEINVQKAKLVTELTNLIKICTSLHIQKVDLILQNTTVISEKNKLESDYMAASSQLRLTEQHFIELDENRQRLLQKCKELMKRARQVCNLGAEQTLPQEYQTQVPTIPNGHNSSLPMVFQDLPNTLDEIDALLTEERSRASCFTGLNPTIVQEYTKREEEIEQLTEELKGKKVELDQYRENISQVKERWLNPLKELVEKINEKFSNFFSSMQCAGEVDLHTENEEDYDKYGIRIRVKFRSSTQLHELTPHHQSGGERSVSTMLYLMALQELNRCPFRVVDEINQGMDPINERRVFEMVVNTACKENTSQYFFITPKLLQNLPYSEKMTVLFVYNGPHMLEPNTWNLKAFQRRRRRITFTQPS
Sequence of UniProt Q86VD7 (Q86VD7 whole entry, looked up): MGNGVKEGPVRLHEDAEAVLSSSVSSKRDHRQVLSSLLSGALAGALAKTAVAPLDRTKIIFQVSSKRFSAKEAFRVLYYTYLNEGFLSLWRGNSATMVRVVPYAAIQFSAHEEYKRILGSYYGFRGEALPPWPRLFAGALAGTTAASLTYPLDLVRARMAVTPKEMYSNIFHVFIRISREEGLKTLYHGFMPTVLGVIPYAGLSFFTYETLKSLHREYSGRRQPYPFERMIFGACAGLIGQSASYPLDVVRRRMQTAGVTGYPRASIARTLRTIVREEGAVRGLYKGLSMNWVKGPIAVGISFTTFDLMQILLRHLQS
Sequence of UniProt Q9Y4R8 (Q9Y4R8 whole entry, looked up): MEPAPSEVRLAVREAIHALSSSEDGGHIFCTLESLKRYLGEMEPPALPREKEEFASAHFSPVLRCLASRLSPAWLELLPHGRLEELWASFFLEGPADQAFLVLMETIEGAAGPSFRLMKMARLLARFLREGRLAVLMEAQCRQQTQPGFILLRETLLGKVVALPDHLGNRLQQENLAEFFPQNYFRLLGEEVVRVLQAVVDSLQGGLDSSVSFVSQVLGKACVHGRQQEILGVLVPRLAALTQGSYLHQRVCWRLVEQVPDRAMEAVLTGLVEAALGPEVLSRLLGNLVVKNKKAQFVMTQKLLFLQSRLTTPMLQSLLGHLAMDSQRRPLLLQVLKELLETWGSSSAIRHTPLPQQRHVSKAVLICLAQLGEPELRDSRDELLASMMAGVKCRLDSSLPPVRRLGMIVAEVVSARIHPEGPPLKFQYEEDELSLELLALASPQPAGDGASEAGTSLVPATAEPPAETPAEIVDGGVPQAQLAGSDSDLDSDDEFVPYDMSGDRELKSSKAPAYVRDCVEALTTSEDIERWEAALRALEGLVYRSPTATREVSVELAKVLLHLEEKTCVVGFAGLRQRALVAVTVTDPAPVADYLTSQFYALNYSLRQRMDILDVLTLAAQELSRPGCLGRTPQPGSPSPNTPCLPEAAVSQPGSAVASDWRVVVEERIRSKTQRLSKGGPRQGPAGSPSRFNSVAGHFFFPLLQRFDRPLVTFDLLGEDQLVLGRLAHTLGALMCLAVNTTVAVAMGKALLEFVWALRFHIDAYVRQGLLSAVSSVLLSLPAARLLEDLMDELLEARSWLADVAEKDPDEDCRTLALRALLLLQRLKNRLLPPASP
Sequence of UniProt Q96QD8 (Q96QD8 whole entry, looked up): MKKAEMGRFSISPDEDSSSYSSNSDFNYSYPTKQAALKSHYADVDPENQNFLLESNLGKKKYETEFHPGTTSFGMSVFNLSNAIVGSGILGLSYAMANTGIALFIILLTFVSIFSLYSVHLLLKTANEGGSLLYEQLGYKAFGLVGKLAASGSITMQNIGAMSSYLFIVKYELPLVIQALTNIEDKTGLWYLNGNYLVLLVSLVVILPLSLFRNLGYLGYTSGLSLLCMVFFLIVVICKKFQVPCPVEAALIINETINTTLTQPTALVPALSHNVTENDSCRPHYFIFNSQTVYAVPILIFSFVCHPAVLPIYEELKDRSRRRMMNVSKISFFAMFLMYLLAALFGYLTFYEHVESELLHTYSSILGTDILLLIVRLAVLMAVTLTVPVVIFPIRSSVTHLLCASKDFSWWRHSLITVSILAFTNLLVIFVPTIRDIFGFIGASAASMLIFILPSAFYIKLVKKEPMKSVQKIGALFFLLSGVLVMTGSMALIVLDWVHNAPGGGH
Sequence of UniProt Q8WVK2 (Q8WVK2 whole entry, looked up): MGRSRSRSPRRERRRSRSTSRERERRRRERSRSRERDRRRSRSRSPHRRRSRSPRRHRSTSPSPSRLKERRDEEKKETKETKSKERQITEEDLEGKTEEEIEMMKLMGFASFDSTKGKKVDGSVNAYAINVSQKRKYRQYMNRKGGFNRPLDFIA
Sequence of UniProt Q8N5G0 (Q8N5G0 whole entry, looked up): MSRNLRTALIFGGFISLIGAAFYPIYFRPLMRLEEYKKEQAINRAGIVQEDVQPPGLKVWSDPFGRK

Compound in this experiment: c1ccc([C@@H]2C[C@H]2NC2CCNCC2)cc1
The experiment is described as follows: log2 fold change, soluble protein after heating vs DMSO (PISA); higher = thermal stabilisation; K562 cells, 10 uM, 30 min; active = over 0.2 and 3.5 SD of the protein, either way, in both replicates (recomputed). A digest of the protocol:
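Aliquots of K562 cells (2×10^6 cells/mL) treated with 10 μM compound for 30 min were heated for 3 min over 48°C-58°C. After pooling and extraction in PBS with 0.5% NP-40 at 4°C, soluble protein from a 21,000xg, 90 min spin was quantified by TMTpro 16plex LC-MS/MS with channel sums equalised. Thermal stability is expressed against control samples, from duplicates, as a log2 fold change.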
For SLC25A42 (UniProt Q86VD7), the log2 fold change is 0.003. On to TELO2 (UniProt Q9Y4R8), for which the log2 fold change was 0.005.

Regarding ST3GAL2 (UniProt Q16842), the log2 fold change was 0.007. Turning to TBC1D5 isoform 2 (UniProt Q92609), the log2 fold change was -0.034. For SRSF2 (UniProt Q01130), the log2 fold change is 0.143. Consider TIMM10B (UniProt Q9Y5J6), for which the log2 fold change is -0.026. Turning to TBC1D23 (UniProt Q9NUY8), the log2 fold change was -0.037. In the case of STOM (UniProt P27105), the log2 fold change is 0.082.

In the case of SLC30A10 (UniProt Q6XR72), the log2 fold change is 0.059. The same measure for TLK2 isoform 2 (UniProt Q86UE8): 0.051; for TATDN2 (UniProt Q93075): 0.071; for SLC6A6 (UniProt P31641): 0.035. Next, SLC38A2 (UniProt Q96QD8): 0.035; SMIM20 isoform 2 (UniProt Q8N5G0): -0.1. Turning to TMBIM6 isoform 2 (UniProt P55061), the log2 fold change was 0.041.

In the case of SLC38A9 (UniProt Q8NBW4), the log2 fold change was 0.042. Turning to SORT1 (UniProt Q99523), the log2 fold change was 0.009.

As for STK38L (UniProt Q9Y2H1), the log2 fold change is 0.224. For the target TK1 (UniProt K7ERV3), the log2 fold change is 0.015. For the target SMAP (UniProt O00193), the log2 fold change is 0.003. As to STRN (UniProt O43815), the log2 fold change is -0.017. For SLC39A11 (UniProt Q8N1S5), the log2 fold change is -0.003.

On to SMC5 (UniProt Q8IY18), for which the log2 fold change was -0.005.

TIMM21 (UniProt Q9BVV7): the log2 fold change was -0.048.

In the case of SURF1 (UniProt Q15526), the log2 fold change is 0.063.

In the case of SNRNP40 (UniProt Q96DI7), the log2 fold change was 0.022. For the target STK39 (UniProt Q9UEW8), the log2 fold change was -0.029. With SYMPK (UniProt Q92797), the log2 fold change was 0.02. Regarding SRRM2 (UniProt Q9UQ35), the log2 fold change is 0.037. As to TGFBR1 isoform 2 (UniProt P36897), the log2 fold change is 0.026. Take SRSF6 (UniProt Q13247): the log2 fold change is 0.015. TM9SF2 (UniProt Q99805): the log2 fold change is -0.028. Next, STK26 (UniProt Q9P289): 0.026; SNRNP27 (UniProt Q8WVK2): 0.044. As for SUPT16H (UniProt Q9Y5B9), the log2 fold change was -0.006. Next, SMDT1 (UniProt Q9H4I9): 0.024; SPR (UniProt P35270): -0.105. Take SMPD4 isoform 2 (UniProt Q9NXE4): the log2 fold change is -0.097.
